Test results as given in PubChem BioAssay (NCI).
“And” between values parts separate entries of the source, which are not always exact repeats. Equal values may be shown once. This is part of a sample that, as a whole, favours compounds with a hit. Of some 79,000 tested, about 15% had one in any assay. The source made the active and inactive calls. Rule as the data show it: active = growth inhibition above about 70%; inactive = the rest.

Key:
[1] = NCI Yeast Anticancer Drug Screen. Data for the rad50 strain (AID 155);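 also: 0% = growth of vehicle-only cultures of the same strain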; settings: S. cerevisiae rad50 strain growth inhibition, active compounds read high; at 50.0 µM unless noted
In short: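 Yeast carrying a defined DNA repair defect were exposed to test compounds, and growth was compared with vehicle-treated controls to give percent inhibition.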

[2] = NCI Yeast Anticancer Drug Screen. Data for the mec2-1 strain (AID 157); settings: S. cerevisiae mec2-1 strain, active compounds read high; at 50.0 µM unless noted
In short: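 Readout is yeast growth inhibition, normalised to vehicle-treated controls, in the mec2-1 strain exposed to compound.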

[3] = NCI Yeast Anticancer Drug Screen. Data for the sgs1 mgt1 strain (AID 161);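 also: 0% = growth of cultures given vehicle only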; settings: S. cerevisiae sgs1 mgt1 strain, active compounds read high; at 50.0 µM unless noted
In short: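 This yeast growth screen uses a strain with defined DNA-repair lesions; compound-treated growth is compared with vehicle-treated growth.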

[4] = NCI Yeast Anticancer Drug Screen. Data for the cln2 rad14 strain (AID 165);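 also: 0% = growth equal to vehicle treated cultures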; settings: S. cerevisiae cln2 rad14 strain, active compounds read high; at 50.0 µM unless noted
In short: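 Relative to vehicle controls, growth inhibition of compound-treated cln2 rad14 yeast was recorded.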

[5] = NCI Yeast Anticancer Drug Screen. Data for the bub3 strain (AID 167); settings: S. cerevisiae bub3 mutant strain, active compounds read high; at 50.0 µM unless noted
In short: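 Compounds were applied to a genetically altered yeast strain carrying a cell-cycle control defect. Growth inhibition was scored against vehicle-treated controls.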

[6] = NCI Yeast Anticancer Drug Screen. Data for the mlh1 rad18 strain (AID 175); settings: S. cerevisiae mlh1 rad18 strain growth inhibition, active compounds read high; at 50.0 µM unless noted
In short: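 Test agents were incubated with a yeast strain of defined genotype (DNA damage repair defect). Inhibition of growth was derived by comparison with vehicle-exposed cultures.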

Measured: growth inhibition

CCCCn1cnc2c(SC)ncnc21
inactive: [1] -8.1% | [2] -23.9% | [3] -18.4% | [4] -0.35% | [5] -32.8% | [6] -3.65%

Oc1ccccc1-c1cc(-c2ccccc2)nc(NCCCNc2nc(-c3ccccc3)cc(-c3ccccc3O)n2)n1
inactive: [1] -11.2% | [2] 8% | [3] -5.3% | [4] -14.8% | [5] 35% | [6] 14.2%

Cn1cnc2[nH]c(=O)[nH]c(=O)c21
inactive: [1] 3.9% | [2] 12.9% | [3] -8.95% | [4] 1.95% | [5] 8.85% | [6] -0.75%

O=C(CCCC1CCCCC1)OC1CCCCC1
inactive: [1] 5.3% | [2] 8.4% | [3] 8.7% | [4] -8.05% | [5] -3.9% | [6] -1.3%

COc1cc(OC)cc(C(=O)CC(=O)c2cc(OC)cc(OC)c2)c1
inactive: [1] -49.6% | [2] -38.3% | [3] -69% | [4] -7.9% | [5] -33.4% | [6] -26.1%

COc1cc2c[n+](C)c3c4cc(OC)c(OC)cc4c(OCc4ccccc4)cc3c2cc1OC
active: [1] 86% | [2] 89.8% | [3] 88.1% | [4] 88.7% | [5] 87.5% | [6] 91.2%

c1cc2c(cc1C1=NNC(c3ccc4c(c3)OCO4)=NN1)OCO2
inactive: [1] -13.3% | [2] 10.2% | [3] -7.45% | [4] 1.4% | [5] -4.95% | [6] -3.05%

C=C1CC(COc2ccc3c(C)c(C)c(=O)oc3c2C)(c2ccccc2)OC1=O (stereo not given)
inactive: [1] 8.85% | [2] -3.75% | [3] 23.9% | [4] 4.85% | [5] 6.7% | [6] 21.4%

O=C(O)c1cc([N+](=O)[O-])cc2c(=O)c3cnccc3[nH]c12
inactive: [1] -23.6% | [2] -0.35% | [3] -1.95% | [4] -25.6% | [5] -8.5% | [6] -9.7%

N#CCc1cccc(Cl)c1Cl (tested in a mixture with another compound)
inactive: [1] 6.8% | [2] -15.3% | [3] 3.55% | [4] -22.4% | [5] 14.4% | [6] -7.55%

Cc1[nH]c(=O)nc2nc3ccc(Cl)cc3c(N(CCO)CCO)c12
inactive: [1] -24.3% | [2] -20.8% | [3] -12.8% | [4] 19.2% | [5] 19.9% | [6] -8.7%

C=C1CCCC(C)(C)[C@@H]1CC/C(C)=C/Cn1c2cccc(=O)c-2nc2ccccc21
inactive: [1] 12.8% | [2] 6.75% | [3] 2.15% | [4] 2.4% | [5] -17.4% | [6] 19.2%

CC(=O)c1ccccc1OB(F)F
inactive: [1] 10.2% | [2] -11.2% | [3] 8.8% | [4] -4.45% | [5] 1.05% | [6] -11.9%

OC(c1ccccc1)(c1ccccc1)C1/C(=C/c2ccccc2)C1Cc1ccccc1 (stereo not given)
inactive: [1] 4.85% | [2] 2.4% | [3] -7.9% | [4] -8.1% | [5] -3.75% | [6] 3%

CNC(=O)NCCCCC(NC(=O)OCc1ccccc1)C(=O)OCc1ccccc1 (stereo not given)
inactive: [1] 3.15% | [2] -14% | [3] -37.2% | [4] -3.5% | [5] 1.15% | [6] -24.1%

C[N+](C)(C)c1ccc2[nH]c3ccccc3c2c1
inactive: [1] 8.7% | [2] -11.2% | [3] 8.25% | [4] -27.8% | [5] -6.5% | [6] 7.55%

CC1Cc2c(n[nH]c2CC2CC(=O)NC(=O)C2)C(C)C1 (stereo not given)
inactive: [1] 8.6% | [2] -2.35% | [3] 4% | [4] -15.7% | [5] 29.4% | [6] 17.8%

Cc1ccc([N+](=O)[O-])cc1NC(=O)/C(=N/NC(=S)NN)C1SC(=S)NC1=O (stereo not given)
inactive: [1] 19.4% | [2] -12.1% | [3] 12.2% | [4] 20.9% | [5] -19.6% | [6] -8.75%

C[N+](C)(C)CCc1ccc(Cl)cc1
inactive: [1] 10.2% | [2] 7.45% | [3] 9.7% | [4] -3.7% | [5] -0.05% | [6] 21.8%

CCOC(=O)c1ccc(NC(=O)Nc2cc(Cl)ccc2C)cc1
inactive: [1] 38.9% | [2] 8.45% | [3] 16.1% | [4] 6.4% | [5] 36.2% | [6] 25.4%

N.N.N.N.O=C(O)C1OCCOCCOC(C(=O)O)C(C(=O)O)OCCOCCOC1C(=O)O.[Pt+2].[Pt+2] (stereo not given)
inactive: [1] -33.2% | [2] -14% | [3] -12.5% | [4] -26.1% | [5] -13.5% | [6] -9.2%

CN1CNC(=O)NC1
inactive: [1] -37% and 10.6% | [2] -25.8% and -10.5% | [3] -12.3% and 9.8% | [4] 4.05% and 8.2% | [5] -23.1% and -11.1% | [6] -16.1% and 23.9%

Cc1nnc(N/N=C(/C(=O)C(C#N)c2ccc(Cl)cc2)C(C#N)c2ccc(Cl)cc2)n1N (stereo not given)
inactive: [1] -9.3% | [2] 19.6% | [3] 3.85% | [4] 16.6% | [5] 12% | [6] 7.4%

O=C(OCc1ccccc1)ON1C(=O)C2C3C=CC(C3)C2C1=O (stereo not given)
inactive: [1] -26.4% | [2] -54.2% | [3] 12.5% | [4] -9.1% | [5] -19% | [6] 5.05%

CC(C)(O)C#CC(C)(C)O
inactive: [1] 1.1% | [2] -7.7% | [3] -10.7% | [4] 0.25% | [5] 5.65% | [6] -11.7%

NS(=O)(=O)c1ccc(N=Nc2ncccc2O)cc1
inactive: [1] 19.4% | [2] 3.4% | [3] -12.3% | [4] -30.6% | [5] -44% | [6] 20.6%

Cn1cnc2nc(Cl)nc(N)c21
inactive: [1] 0% | [2] -4.15% | [3] 6.05% | [4] -16.6% | [5] 7.75% | [6] -9.4%

CCOC(=O)c1c(SCc2ccccc2)nc2c3ccccc3ccn12
inactive: [1] -18.2% | [2] -18.6% | [3] -29.9% | [4] -1.15% | [5] -20.9% | [6] -57.5%

CC(=O)ONC(C(=O)C(C)(C)C)C(=O)C(C)(C)C
inactive: [1] -1.4% | [2] -4.4% | [3] -3.9% | [4] 24.7% | [5] -2.7% | [6] -4.8%

NCC1COC(c2ccccc2)(c2ccccc2)O1 (stereo not given)
inactive: [1] -2.25% | [2] -12.4% | [3] -12.9% | [4] -32.5% | [5] 17.8% | [6] -7.65%

COc1cc2c(cc1OC)[C@H](c1cc(OC)c3c(c1)OCO3)[C@H]1C(=O)OCC1C2 (stereo not given in full)
inactive: [1] 11.4% | [2] -0.1% | [3] 0.2% | [4] 4.85% | [5] 30.6% | [6] 15.4%

O=C(NCCCl)NC1CCCCCC1
inactive: [1] -10.8% | [2] -3.6% | [3] -16% | [4] -9.35% | [5] -3.05% | [6] 2.05%

O=C(O)c1ccccc1SCCO
inactive: [1] -1.95% | [2] 18% | [3] 25.3% | [4] 47.8% | [5] -22.4% | [6] -3.8%

CC(=O)OCC1OC(n2c(-c3ccc(C)cc3)cc(-c3ccco3)c(C#N)c2=O)C(OC(C)=O)C(OC(C)=O)C1OC(C)=O (stereo not given)
inactive: [1] 10.6% and -5.75% | [2] 10.6% and -5.75% | [3] 20.6% and 4.95% | [4] 13.5% and -16.8% | [5] 27.4% and -4.4% | [6] 14.4% and 9.7%

CNC(=S)C#N
inactive: [1] -21.8% | [2] -14.4% | [3] -15.3% | [4] 11.9% | [5] -13% | [6] 0.1%

CSCCC(Nc1ccc([N+](=O)[O-])cc1[N+](=O)[O-])C(=O)O (stereo not given)
inactive: [1] 9.55% | [2] 7.25% | [3] 34.4% | [4] 18.1% | [5] 17.9% | [6] -18.1%

CCCCCCCCN(CCCCCCCC)CC(O)c1ccnc2c(Cl)cc(Cl)cc12 (stereo not given)
inactive: [1] 16.5% | [2] 15.2% | [3] 43.2% | [4] 5.7% | [5] 4.85% | [6] 33.3%

CC(C)OC(=S)SC1CCCCC1=O (stereo not given)
inactive: [1] -0.45% | [2] -8.1% | [3] -4.35% | [4] -66.2% | [5] -6.2% | [6] -8.25%

COc1ccc(C=O)cc1OCc1ccccc1
inactive: [1] -10.2% | [2] -29.4% | [3] -3.15% | [4] -7.35% | [5] -18.2% | [6] 7.55%

CCN(CC)C(=O)c1c(N2CCOCC2)cc(N(CC)CC)oc1=O
inactive: [1] -10.2% | [2] -8.25% | [3] -46.6% | [4] -8.85% | [5] -37.9% | [6] -40.6%
